HTT ATP protect: Huntington cell model cytoprotection by ATP luminescence; PC12 HTT-Q103 induced, cytoprotection, ATP luminescence, 40 h; 230,000 tested, 0.14% active; Potency, µM (series often up to 56.4 µM), most hits filed as activators; also: nearly all actives have a fitted effect of over 45% in size
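Readout: ATPlite luminescence (ATP level). Model: stable PC12, inducible Htt exon1 Q103-GFP. Inducer: tebufenozide, 100 nM final. Compounds: dose series. No G418 in medium.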
GLA inh pH 4.5: blocks human alpha-galactosidase A at pH 4.5; activity change, negative = inhibition, % at 105 µM; 230,000 tested, under 10 active; purified enzyme, 4-MU-alpha-Gal fluorescence, pH 4.5; P06280
ERK EGF block: blocks ERK signaling stimulated by EGF; 130,000 tested, 0.41% active; HEK293-V1b, EGF-stimulated phospho-ERK AlphaScreen; Potency, µM (titrated, usually from 11.5 µM), actives largely listed as inhibitors; also: nearly all actives have a fitted effect of over 55% in size
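Compounds are titrated over HEK293-V1b cells kept overnight in 1% FBS. After 30 min at 37C, EGF (25 nM final) triggers ERK phosphorylation for 5 min, measured by AlphaScreen in lysates.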
HttQ103 aggreg: mutant huntingtin aggregation inhibition; PC12 HttQ103-GFP aggregates, Acumen cytometry, 40 h; Potency, µM (highest dose often 46.1 µM), hits mostly inhibitors; 220,000 tested, 1.1% active; also: nearly all actives have a fitted effect of over 60% in size
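Compounds (qHTS titration) were added to PC12 cells expressing an ecdysone-driven HTT exon 1 Q103–GFP fusion after induction with 100 nM tebufenozide. Aggregate formation was measured as GFP objects in cell lysates.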
aGal spleen mod: inhibitors or activators of human alpha-galactosidase in spleen homogenate; P06280; Potency, µM (titrated, usually from 80 µM), hits mostly inhibitors; 240,000 tested, 0.008% active; human spleen homogenate, 4MU-alpha-Gal fluorescence, 40 min; AID 2107
Target sequence (P06280 32-429 limits assumed): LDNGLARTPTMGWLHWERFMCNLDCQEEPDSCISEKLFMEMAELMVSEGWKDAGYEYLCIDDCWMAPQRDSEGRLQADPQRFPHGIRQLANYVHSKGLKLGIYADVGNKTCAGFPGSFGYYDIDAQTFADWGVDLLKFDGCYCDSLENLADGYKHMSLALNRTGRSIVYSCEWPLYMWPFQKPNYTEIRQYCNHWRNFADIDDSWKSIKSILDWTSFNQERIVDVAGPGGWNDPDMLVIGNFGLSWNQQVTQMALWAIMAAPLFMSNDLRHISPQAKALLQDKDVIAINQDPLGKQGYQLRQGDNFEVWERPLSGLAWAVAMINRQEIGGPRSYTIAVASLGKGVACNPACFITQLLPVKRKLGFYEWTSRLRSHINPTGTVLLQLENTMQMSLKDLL
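Fluorogenic readout (Ex 365/Em 440 nm) of 4-methylumbelliferone released from 1 mM 4-MU-alpha-galactoside by spleen homogenate, 40 min at 37C, pH 5.0. Data normalized to no-enzyme and enzyme controls; Hill-equation AC50 from compound titrations.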
Large screens that a line does not name were inactive; ! = not active in a repeat. An excerpt weighted towards active compounds, which were near 1.2% of everything screened. Calls follow the shape of the dose curve; as a rule, active = well fitted curve in the direction sought with a large enough effect; inconclusive = small, poorly fitted or top-dose-only effect, or another doubt; inactive = no such curve, though single readings can be large; an effect the other way counts as inactive or inconclusive.

CC(C)OC(=O)NCCOC(=O)Nc1ccc(Cl)c(Cl)c1	HttQ103 aggreg 7.1µM
O=S(=O)(Nc1nc2ccccc2nc1N1CCc2ccccc2C1)c1ccc(Cl)cc1	HttQ103 aggreg inconclusive
Oc1ccc(CN2CCN(Cc3ccccc3)CC2)c2cccnc12	none (no result: ERK EGF block)
CC(C(=O)N1CCN(Cc2ccccc2)CC1)c1ccc([N+](=O)[O-])cc1 (centres undefined)	none
O=C1c2cccc(OCc3ccc(F)cc3)c2CCN1Cc1ccc(F)cc1	HttQ103 aggreg 20µM
O=C(Nc1ccccc1)Nc1ccc(Cl)c([N+](=O)[O-])c1	HttQ103 aggreg 13µM
O=C(Nc1ccc([N+](=O)[O-])cc1)Nc1ccc(Cl)cc1F	HttQ103 aggreg inconclusive (no result: HTT ATP protect)
CCN1/C(=C/c2ccc3ccccc3[n+]2CC)C=Cc2ccccc21	HttQ103 aggreg 3.16µM (no result: ERK EGF block)
Cc1cc(C(=O)N/N=C/c2cc(Br)ccc2OC(=O)c2ccccc2)n[nH]1	HttQ103 aggreg 2µM (no result: ERK EGF block)
C/C(=C\COc1c2ccoc2cc2oc(=O)ccc12)CCC(O)C(C)(C)O (centres undefined)	none (no result: HTT ATP protect, GLA inh pH 4.5, ERK EGF block, HttQ103 aggreg)
COc1ccc(-c2nnc3n2N=C(c2ccc(OC)c(OC)c2)CS3)cc1	none (no result: HTT ATP protect, GLA inh pH 4.5, ERK EGF block, HttQ103 aggreg)
C=C1CCC2[C@](C)(CO)[C@H](O)CC[C@@]2(C)[C@@H]1C/C=C1/C(=O)OC[C@H]1O (some centres undefined)	HTT ATP protect 7.1µM (no result: HttQ103 aggreg)
CN(NC(=O)c1cccc(Cl)c1)c1nc(-c2ccccc2)nnc1C(F)(F)F	HttQ103 aggreg 1µM (no result: HTT ATP protect, ERK EGF block)
O=C1CCSc2ccc(Cl)cc2N1Cc1cccc(Cl)c1	HttQ103 aggreg 22µM (no result: ERK EGF block)
CC1=C(C(=O)OCc2ccc3c(c2)OCO3)C(c2ccccc2OCc2ccccc2)NC(=O)N1 (centres undefined)	HttQ103 aggreg inconclusive (no result: ERK EGF block)
COc1ccc([C@H]2OCC3C2CO[C@@H]3c2ccc(OC)c(OC)c2)cc1OC (some centres undefined)	none (no result: HTT ATP protect, GLA inh pH 4.5, ERK EGF block, HttQ103 aggreg)
O=C(Nc1ccc(F)cc1)c1cc(S(=O)(=O)N2CCCCC2)cs1	HttQ103 aggreg 10µM (no result: ERK EGF block)
O=C(Nc1ccccc1)Nc1ccc2snnc2c1	HttQ103 aggreg 11.2µM
O=C(Nc1ccc(-c2cn3ccccc3n2)cc1)c1ccc(Cl)cc1	HttQ103 aggreg 2.82µM (no result: ERK EGF block)
O=C(NCc1ccccn1)C1(C(F)(F)F)C/C(=C\Cc2ccccc2)CCCO1 (centres undefined)	none (no result: HTT ATP protect, GLA inh pH 4.5, ERK EGF block, HttQ103 aggreg)
Cc1ccc(N(C(=O)CCl)C(C(=O)NC2CCCCC2)c2cccnc2)cc1C (centres undefined)	HttQ103 aggreg 3.5µM
Cc1ccc(C(C(=O)NC2CCCC2)N(C(=O)Cc2cccs2)c2ccc(C)c(C)c2)o1 (centres undefined)	HttQ103 aggreg 20µM (no result: ERK EGF block)
O=C(Nc1ccc(Cl)c(Cl)c1)OCc1cncs1	HttQ103 aggreg 11µM (no result: ERK EGF block)
O=C(O)CCCCC1SCC2NC(=O)NC21 (centres undefined)	HTT ATP protect 13µM!
COCC(=O)N1CCC2(CC1)CCN(C(=O)NC(C)C)CC2	HTT ATP protect inconclusive (no result: GLA inh pH 4.5, HttQ103 aggreg)
Cc1c2oc3c(C)ccc(C(=O)N[C@@H]4C(=O)N[C@H](C(C)C)C(=O)N5CCC[C@H]5C(=O)N(C)CC(=O)N(C)[C@@H](C(C)C)C(=O)O[C@@H]4C)c3nc-2c(C(=O)N[C@@H]2C(=O)N[C@H](C(C)C)C(=O)N3CCC[C@H]3C(=O)N(C)CC(=O)N(C)[C@@H](C(C)C)C(=O)O[C@@H]2C)c(N)c1=O	HttQ103 aggreg 0.032µM (no result: ERK EGF block)
CC(C)(C)NC(=S)NNC(=O)c1cccc(Br)c1	HttQ103 aggreg 11.2µM
CCCC(=O)NCCc1c(I)[nH]c2ccc(OC)cc12	none (no result: GLA inh pH 4.5, ERK EGF block, HttQ103 aggreg)
COc1ccc(NC(=O)N2CCC3(CC2)CCN(C(=O)c2csnn2)CC3)cc1	none (no result: GLA inh pH 4.5, HttQ103 aggreg)
CC(=O)N[C@H]1CSSC[C@@H](C(=O)N2CCC[C@H]2C(=O)N2CCC[C@H]2C(=O)N[C@@H](CCCCN)C(=O)N[C@@H](CC(=O)O)C(N)=O)NC(=O)CNC(=O)[C@H](Cc2c[nH]c3ccccc23)NC(=O)[C@H](CCCNC(=N)N)NC(=O)[C@@H](Cc2ccc(Cl)c(Cl)c2)NC(=O)[C@H](Cc2cnc[nH]2)NC(=O)[C@H](CCC(=O)O)NC1=O	none (no result: HTT ATP protect, GLA inh pH 4.5, ERK EGF block, HttQ103 aggreg)
O=C(Nc1ccc(C(=O)Nc2ccc(C(=O)Nc3ccc(S(=O)(=O)O)c4cc(S(=O)(=O)O)cc(S(=O)(=O)O)c34)cc2)cc1)Nc1ccc(C(=O)Nc2ccc(C(=O)Nc3ccc(S(=O)(=O)O)c4cc(S(=O)(=O)O)cc(S(=O)(=O)O)c34)cc2)cc1	none (no result: HttQ103 aggreg)
CN1CCN(c2ccnc(-c3ccc(N(C)C)cc3)n2)CC1	none (no result: GLA inh pH 4.5, ERK EGF block, HttQ103 aggreg)
COc1ccccc1NC(=O)N1CCN(c2cc(-c3ccccc3)nc3ncnn23)CC1	HTT ATP protect inconclusive, HttQ103 aggreg 10µM (no result: ERK EGF block)
Cc1nn(-c2ccccc2)c(N2CCCC2)c1/C=N/NC(=O)c1ccccc1O	HttQ103 aggreg inconclusive
COc1cccc(NC(=O)Cn2c(=O)n(CCC(=O)NCc3ccco3)c(=O)c3ccccc32)c1	HTT ATP protect 3.2µM
COc1ccc(C2C(Oc3ccccc3)C(=O)N2c2cc(C)ccc2C)cc1OC (centres undefined)	none (no result: ERK EGF block)
COc1ccccc1Cn1c(=O)c2ccccc2n2c(SCc3csc(C)n3)nnc12	none (no result: ERK EGF block)
O=C(Nc1nnc(-c2ccncc2)o1)c1ccc(Br)s1	HttQ103 aggreg 11.2µM
Nc1c(C(=O)Nc2ccc(S(=O)(=O)N3CCCC3)cc2)sc2nc3cc4c(cc3cc12)CCC4	HttQ103 aggreg 14µM
O=S(=O)(Nc1cccnc1)c1cccc2cccnc12	none (no result: GLA inh pH 4.5, ERK EGF block, HttQ103 aggreg, aGal spleen mod)
O=C(CCl)N1N=C(c2ccco2)CC1c1cccs1 (centres undefined)	HttQ103 aggreg 11µM
CCOC(=O)c1sc2nc(N3CCOCC3)c3c(c2c1N)CCN(C)C3	HTT ATP protect 0.631µM (no result: ERK EGF block, HttQ103 aggreg)
CC(=O)NC(c1ccco1)c1ccc2cccnc2c1O (centres undefined)	HttQ103 aggreg 3.5µM (no result: ERK EGF block)
Cc1ccc2cc(CCNC(=O)C(C)C)c(=O)[nH]c2c1C	none
CCOC(=O)CN1C(=O)N[C@@H](c2ccccc2)[C@H](C(=O)OC)[C@H]1C	none (no result: ERK EGF block, HttQ103 aggreg)
CSCC[C@@H]1NC(=O)[C@@H](NC(=O)[C@H](CCCNC(=N)N)NC(=O)[C@H](CC(C)C)NC(=O)[C@H](CCSC)NC(=O)[C@H](CC(=O)O)NC(=O)[C@H](Cc2ccccc2)NC(=O)[C@@H](N)CC(=O)O)CSSC[C@@H](C(=O)N[C@@H](Cc2c[nH]c3ccccc23)C(=O)N[C@@H](CCC(N)=O)C(=O)N[C@H](C(=O)O)C(C)C)NC(=O)[C@@H]2CCCN2C(=O)[C@H](CCCNC(=N)N)NC(=O)[C@H](Cc2ccc(O)cc2)NC(=O)[C@H](C(C)C)NC(=O)[C@H](CCCNC(=N)N)NC(=O)CNC(=O)[C@H](CC(C)C)NC1=O	none (no result: HTT ATP protect, GLA inh pH 4.5, ERK EGF block, HttQ103 aggreg)
CN(C1CCCCC1)S(=O)(=O)c1ccc(NC(=O)c2ccc(Br)o2)cc1	HttQ103 aggreg 22µM (no result: ERK EGF block)
Cc1ccc(CN2C(=O)CCSc3ccc(Cl)cc32)cc1	none (no result: ERK EGF block)
NC(C(=O)O)C(O)C(=O)O (centres undefined)	none (no result: HTT ATP protect, HttQ103 aggreg)
COc1ccc(C(=O)c2c(C)c3ccccc3n2CC(O)CNC(C)C)cc1 (centres undefined)	GLA inh pH 4.5 inconclusive, HttQ103 aggreg 22.4µM (no result: HTT ATP protect)
O=C1c2ccccc2C(=O)c2c1ccc(O)c2O	ERK EGF block inconclusive
Fc1cccc(Nc2ncnc3c2cnn3-c2ccccc2)c1	none
N=c1c2c(n(Cc3cccc(Cl)c3)c3c1CCC3)CCCC2	HttQ103 aggreg 10µM
